Our source for the growth values is PubChem BioAssay (NCI).

Experiment in all cases: NCI-60 one-dose screen, 48 h (100 = growth as untreated, 0 = no growth, -100 = all killed)
One test deals with DU-145 prostate. The note with it: 10 µM unless noted.
The subject of the next test is K-562 leukemia. The following applies: 10 µM unless noted.
Another test relates to MALME-3M melanoma. The note with it: 10 µM unless noted.
For the next test, the system named is MDA-MB-231 breast. The following applies: 10 µM unless noted.
In a further test the test system is RXF 393 renal. The note with it: 10 µM unless noted.
For another test, the system named is SF-268 CNS. The following applies: 10 µM unless noted.
In the next test the test system is SF-295 CNS. The following applies: 10 µM unless noted.
In the next test the test system is SF-539 CNS. The note with it: 10 µM unless noted.
The test system of a further test is UACC-257 melanoma. The note with it: 10 µM unless noted.
The subject of another test is M14 melanoma. The following applies: 10 µM unless noted.
The next test relates to HCT-15 colon. The following applies: 10 µM unless noted.
The test system of another test is HT29 colon. The note with it: 10 µM unless noted.
The next test has as its system SNB-75 CNS. The following applies: 10 µM unless noted.
For the next test, the system named is U251 CNS. The note with it: 10 µM unless noted.
For another test, the system named is PC-3 prostate. The following applies: 10 µM unless noted.
The subject of the next test is SK-MEL-5 melanoma. The note with it: 10 µM unless noted.
A further test relates to UACC-62 melanoma. The following applies: 10 µM unless noted.
Another test relates to LOX IMVI melanoma. The note with it: 10 µM.
A further test relates to SK-MEL-28 melanoma. The following applies: 10 µM unless noted.
A further test has as its system SNB-19 CNS. The following applies: 10 µM unless noted.

Compounds without any hit were thinned out: in the full panel of roughly 83,000, 20% have a hit.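 Assay: single dose, 48 h. Readout: percent growth (0 = no net growth; negative = cell death). Active: <10.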 A number with no mark means an inactive call. Active and inactive are the calls of the source.

With `Cc1ccc(NC(=O)[C@]23CCC(C)(C)CC2C2=CCC4[C@@]5(C)C[C@@H](O)[C@H](O)[C@@](C)(CO)C5CC[C@@]4(C)[C@]2(C)CC3)cc1` (some centres not stated), the growth is 45.6% with DU-145 prostate; 11.6% in the test on K-562 leukemia; 49.5% with MALME-3M melanoma; -8.63% (active) with MDA-MB-231 breast; -38.6% (active) in the test with RXF 393 renal; 48.5% in the test with SF-268 CNS. The growth in the test with SF-295 CNS was 21.8%; with SF-539 CNS, 28.1%; in the test on UACC-257 melanoma it was 39.8%; in the test with M14 melanoma, 38.3%; in the test on HCT-15 colon it was 11.7%; in the test on HT29 colon, -50% (active). For the same compound, the growth with SNB-75 CNS was 74.4%; in the test on U251 CNS, 26.8%; with PC-3 prostate, 5.82% (active); in the test with SK-MEL-5 melanoma, -83.2% (active); in the test on UACC-62 melanoma, 34.3%; with LOX IMVI melanoma it was -6.45% (active). Also, the growth in the test with SK-MEL-28 melanoma was 47.9%.

For the compound `CC12CC[C@@H]3[C@]4(C)COC(c5cn[nH]c5-c5ccc(Br)cc5)O[C@@H]4CC[C@@]3(C)[C@@H]1CC(C1=CCOC1=O)O2` (some centres not stated), the growth with DU-145 prostate is 69.5%; in the test on K-562 leukemia it was 19.4%; with MALME-3M melanoma, 70.2%; with MDA-MB-231 breast it was 66%; with RXF 393 renal it was 37%; with SF-268 CNS it was 50.1%. Moreover, the growth in the test on SF-295 CNS is 48.7%; with SF-539 CNS it was 69.9%; in the test with UACC-257 melanoma it was 55.2%; in the test with M14 melanoma, 38.8%; in the test with HCT-15 colon, 42.2%; in the test on HT29 colon it was 47.6%. In addition, the growth in the test with SNB-19 CNS is 59.4%; with U251 CNS, 53%; in the test on PC-3 prostate it was 24.2%; with SK-MEL-5 melanoma it was 32.4%; in the test on UACC-62 melanoma, 41.5%; in the test with LOX IMVI melanoma, 22.1%. The growth in the test on SK-MEL-28 melanoma is 47.1%.

For `CCOC(=O)c1ccc(Nc2nc(NN)nc(-c3ccc(F)cc3)c2C#N)cc1`, the growth in the test on DU-145 prostate was 113%; in the test with K-562 leukemia it was 32.2%; in the test with MALME-3M melanoma, 98.5%; in the test on MDA-MB-231 breast, 76.7%; with RXF 393 renal, 142%; in the test with SF-268 CNS, 109%. Also, the growth was 97.8% with SF-295 CNS; 104% with SF-539 CNS; 103% in the test with UACC-257 melanoma; 98% with M14 melanoma; 109% in the test with HCT-15 colon; 97.6% in the test on HT29 colon. Besides, the growth with SNB-19 CNS is 100%; with U251 CNS it was 115%; in the test with PC-3 prostate, 103%; with SK-MEL-5 melanoma, 102%; in the test on UACC-62 melanoma it was 91.3%; in the test on LOX IMVI melanoma it was 112%. Besides, in the test with SK-MEL-28 melanoma, the growth is 109%.

Turning to `C=C1CCC2C3(C)COC(c4ccco4)OC3CCC2(C)C1CC(Sc1ccccc1)C1=CCOC1=O` (configuration not stated), the growth in the test on DU-145 prostate is 78.4%; in the test with K-562 leukemia, 18.5%; with MALME-3M melanoma, 94.9%; in the test on MDA-MB-231 breast, 78.5%; in the test on RXF 393 renal, 96.5%; in the test on SF-268 CNS it was 91.5%. Further, the growth in the test on SF-295 CNS is 76.1%; with SF-539 CNS, 48.3%; in the test on UACC-257 melanoma, 54.1%; in the test on M14 melanoma, 61.6%; with HCT-15 colon it was 3.97% (active); with HT29 colon, 8.59% (active). The growth in the test on SNB-19 CNS is 86.2%; with U251 CNS, 31.9%; with PC-3 prostate, 50.2%; in the test with SK-MEL-5 melanoma, 63.4%; with UACC-62 melanoma, 30.2%; in the test with LOX IMVI melanoma it was -96.1% (active). Also, the growth in the test with SK-MEL-28 melanoma was 56.1%.

In the case of `COc1ccc(-c2nc3cc(C)ccc3n2CC(=O)N=Nc2c(O)[nH]c3ccc(Cl)cc23)cc1`, the growth in the test on DU-145 prostate was 15%; in the test with K-562 leukemia, 4.54% (active); with MALME-3M melanoma, -56.9% (active); with MDA-MB-231 breast, -43.8% (active); in the test with RXF 393 renal it was -63.2% (active); with SF-268 CNS it was 21.6%. Further, the growth in the test on SF-295 CNS was -67.5% (active); with SF-539 CNS, -52.7% (active); in the test with UACC-257 melanoma, -31.2% (active); in the test on M14 melanoma, -44.6% (active); with HCT-15 colon, -71.2% (active); in the test on HT29 colon, -71.1% (active). In addition, the growth is 31.4% in the test on SNB-19 CNS; -73.9% (active) in the test on U251 CNS; 9.75% (active) with PC-3 prostate; -36.2% (active) with SK-MEL-5 melanoma; -52.3% (active) with UACC-62 melanoma; -93.4% (active) with LOX IMVI melanoma. Also, the growth in the test on SK-MEL-28 melanoma is -67.6% (active).

On to `COc1ccccc1C(=O)NN1C(=O)/C(=C/C2=Cc3ccccc3OC2)SC1=S`, for which the growth in the test with DU-145 prostate is 112%; in the test on K-562 leukemia it was 101%; in the test with MALME-3M melanoma, 99.3%; with MDA-MB-231 breast, 102%; in the test on RXF 393 renal it was 114%; in the test with SF-268 CNS, 109%. The growth is 109% in the test with SF-295 CNS; 95.4% with SF-539 CNS; 108% with UACC-257 melanoma; 99.3% with M14 melanoma; 114% with HCT-15 colon; 110% in the test with HT29 colon. Moreover, the growth was 97.6% with SNB-19 CNS; 101% in the test on U251 CNS; 91.2% in the test on PC-3 prostate; 104% with SK-MEL-5 melanoma; 91.8% in the test on UACC-62 melanoma; 94% in the test on LOX IMVI melanoma. Besides, in the test with SK-MEL-28 melanoma, the growth is 109%.

As for `CC12CC[C@@H]3[C@]4(C)COC(c5cn[nH]c5-c5cccc(Br)c5)O[C@@H]4CC[C@@]3(C)[C@@H]1CC(C1=CCOC1=O)O2` (some centres not stated), the growth in the test with DU-145 prostate is 53.5%; in the test with K-562 leukemia it was 15%; in the test with MALME-3M melanoma, 37.7%; in the test with MDA-MB-231 breast, 35.1%; with RXF 393 renal, 6.19% (active); in the test with SF-268 CNS, 47%. For the same compound, the growth was 34.9% in the test on SF-295 CNS; 54.8% with SF-539 CNS; 41.8% in the test on UACC-257 melanoma; 22.3% in the test on M14 melanoma; 23.3% in the test with HCT-15 colon; 23.2% with HT29 colon. Besides, the growth with SNB-19 CNS is 51.2%; in the test on U251 CNS it was 32.1%; in the test on PC-3 prostate it was 12.9%; in the test on SK-MEL-5 melanoma, 3.56% (active); with UACC-62 melanoma, 20.9%; in the test on LOX IMVI melanoma it was -8.01% (active). In the test with SK-MEL-28 melanoma, the growth was 34%.

For `COc1ccc(-c2nc3cc(C)ccc3n2CC(=O)N=Nc2c(O)[nH]c3ccc(OC)cc23)cc1`, the growth in the test with DU-145 prostate was 8.56% (active); with K-562 leukemia, -28.5% (active); in the test on MALME-3M melanoma it was -94.6% (active); in the test on MDA-MB-231 breast, -76.3% (active); with RXF 393 renal it was -82.9% (active); in the test on SF-268 CNS it was -8.44% (active). For the same compound, the growth in the test on SF-295 CNS is -72.9% (active); in the test on SF-539 CNS, -99% (active); with UACC-257 melanoma it was -78% (active); with M14 melanoma, -83.2% (active); in the test with HCT-15 colon it was -86.5% (active); in the test on HT29 colon, -20% (active). Further, the growth with SNB-19 CNS is 4.91% (active); with U251 CNS, -80.2% (active); in the test with PC-3 prostate it was -52.4% (active); with SK-MEL-5 melanoma, -95.9% (active); with UACC-62 melanoma it was -86.5% (active); in the test on LOX IMVI melanoma it was -98% (active). In addition, the growth with SK-MEL-28 melanoma is -97.8% (active).
